# Assay outcomes as filed in PubChem.
# This is a sample that favours compounds with a hit; in the whole collection about 1.3% have one here.
# PTAP TSG101 blk – blocks PTAP/TSG101 interaction to inhibit HIV-1 budding | Fluorescence polarization, FITC-PTAP peptide / Tsg101 binding | 340,000 tested, under 10 active | Potency, µM (top dose mostly 115 µM), inactives show at the highest dose activity change, negative = inhibition, most hits filed as inhibitors; active means well fitted inhibition curve with a large enough effect in the main read-out, with a control signal flat, not every such curve was filed as active; inconclusive means small, poorly fitted or top-dose-only effect, or effect the other way, or a change in a side signal; inactive means no such curve, though single readings can be large or run the other way; further: potency means the concentration at half of the fitted maximal effect; % of control where 0% means no effect
#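 Tsg101 binding domain (10 uM final) was mixed with compound and a FITC-labeled PTAP peptide (50 nM final) in HEPES pH 7.5 buffer with NaCl, Tween 20, EDTA and TCEP; fluorescence polarization was read after 20 min at r.t.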
# TRPML1 inh – inhibitors of human TRPML1 channel; hit rate 0.02% among 390,000; TRPML1-inducible cells, Ca2+ dye fluorescence, FDSS; active compounds read low; inhibition of EC80 agonist-evoked calcium signal; activity change, negative = inhibition, % (no concentration beside the values); in the data active means activity change below about -50%; inconclusive means between about -30% and that limit;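 further: stimulus is agonist 54-4 at its EC80 concentration; on the % scale 0 is the no-effect control and ±100 the full control effect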
#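 Calcium fluorescence in TRPML1-DL cells induced overnight with Tet: a 110 s read after compound pin addition, then a 110 s antagonist read after challenge with 54-4 at 4 uM final (EC80).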
# BRCA1 expr act – activators of BRCA1 expression. MCF7-BRCA1-FFLuc reporter, luminescence, 48 h; response scale: scaled: vehicle 0%, 10 µM genistein 100%. Potency, µM (top dose mostly 46.1 µM), inactives show top-dose activation, actives largely listed as activators. hit rate 1.1% among 380,000. AID 624202; active means well fitted activation curve with a large enough effect; inconclusive means small, poorly fitted or top-dose-only effect; inactive means no such curve, though single readings can be large or run the other way; further: potency means the concentration at half of the fitted maximal effect; nearly all actives have a fitted effect of over 80% in size
#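 Activators of BRCA1 expression were detected as increased firefly luciferase luminescence in engineered MCF7 cells after 48 h compound incubation. Signals were scaled to genistein 10 microM as full activation.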
# TRPML1 agonist – activates the human TRPML1 channel; Q9GZU1; TRPML1-expressing cells, Ca2+ dye fluorescence, FDSS; activation, % (no concentration beside the values); hit rate 0.12% among 410,000; AID 624414; further: 0% is about no effect
#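 Agonist activity was taken from a 110 s kinetic Ca2+ dye read on the FDSS after pinning compounds onto TRPML1-DL cells. The cells were seeded at 1,500/well with Tet inducer, incubated about 16 h, then dye-loaded at room temperature.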
# PKM2 act – PKM2 (human) enzyme activation; P14618; hit rate 0.34% among 260,000; purified PKM2, Kinase-Glo ATP luminescence, activation; response scale: 0% is enzyme alone, no compound; AID 1631; Potency, µM (doses to about 57.5 µM), without a hit: at the highest dose activation, most hits filed as activators; active means well fitted activation curve with a large enough effect; inconclusive means small, poorly fitted or top-dose-only effect; inactive means no such curve, though single readings can be large or run the other way; further: potency means the concentration at half of the fitted maximal effect; on the % scale 0 is the no-effect control and ±100 the full control effect; nearly all actives have a fitted effect of over 55% in size
# Target sequence (P14618 whole entry, looked up): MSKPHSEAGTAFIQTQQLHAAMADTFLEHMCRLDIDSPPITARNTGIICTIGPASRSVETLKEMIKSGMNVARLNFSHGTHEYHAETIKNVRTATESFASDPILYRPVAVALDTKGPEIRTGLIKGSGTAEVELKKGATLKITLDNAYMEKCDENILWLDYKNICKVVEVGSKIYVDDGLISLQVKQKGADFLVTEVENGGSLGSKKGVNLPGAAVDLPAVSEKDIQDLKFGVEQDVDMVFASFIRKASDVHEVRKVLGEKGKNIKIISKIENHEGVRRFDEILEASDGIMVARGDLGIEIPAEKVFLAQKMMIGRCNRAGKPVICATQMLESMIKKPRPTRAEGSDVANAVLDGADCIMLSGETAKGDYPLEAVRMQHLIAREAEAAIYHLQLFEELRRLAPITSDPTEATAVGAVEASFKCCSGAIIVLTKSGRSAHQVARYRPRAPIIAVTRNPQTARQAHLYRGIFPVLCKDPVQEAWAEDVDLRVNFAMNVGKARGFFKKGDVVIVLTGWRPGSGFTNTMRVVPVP
#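 hPK-M2, >95% pure; 0.1 mM ADP / 0.5 mM PEP final; imidazole pH7.2 buffer w/ 7 mM MgCl2, 50 mM KCl; 1 h RT; Kinase-Glo lum. Intermediate enzyme activity for dual inhibitor/activator qHTS.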
# IL2 activator – IL-2 activation; activation, % (series mostly up to about 46 µM); hit rate 0.065% among 360,000; IL-2 activation reporter assay, cell-based qHTS; stimulated with anti-CD3/CD4/CD28 beads; in transgenic mouse T cells; further: 0% is about no effect
#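 First, unstimulated transgenic mouse T cells were exposed to compound for 60 min. Next, anti-CD3/anti-CD4-coated beads with anti-CD28 were added. Finally, after 18 h at 37 degrees C, EGFP and DsRed were imaged.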
# * marks the source's active call; other numbers are inactive results; ? = inconclusive; · = not tested or not shown; [ ] = dose if it differs, or a comment. Unless noted, no stated cut-off is given here; in the data, active means activation above about 50%; inconclusive means mostly about 30% to 49%; inactive means weaker than that.
SMILES,PTAP TSG101 blk,TRPML1 inh,BRCA1 expr act,TRPML1 agonist,PKM2 act,IL2 activator
COC(=O)c1ccc(C(/C=C/[C@@H](C)C(=O)NCc2ccc(OC)c(O)c2)NC(=O)OCc2ccccc2)cc1 (stereo not given in full),·,·,·,·,-5%,·
COc1ccc2sc(NCc3ccccc3)nc2c1,-3%,-6,2.8µM*,1,0%,0
Fc1ccc(-n2ncc3c(Nc4cccc(Cl)c4)ncnc32)cc1,·,15,·,-1,·,·
Cc1ccc(-c2nn(-c3cccc(F)c3)cc2CN(Cc2nccn2C)C(C)C)o1,-2%,14,-6%,3,?,-5
CC(=O)Nc1cccc(NC(=O)c2ccc(COc3ccccc3)cc2)c1,-2%,-2,2.2µM*,1,·,0
c1ccc(-c2cnn3c(-c4ccccc4)c(-c4ccccc4)nc3n2)cc1,?,-25,-33%,79*,-7%,-1
Cc1ccccc1NC(=O)C1CCN(S(=O)(=O)c2c(C)noc2/C=C/c2ccco2)CC1,·,-13,·,0,·,·
COc1ccc(C(=O)NC2CCCc3ccccc32)cc1OC1CCN(C(C)=O)CC1 (stereo not given),1%,-54*,-9%,0,·,-3
Cc1ccc(N2C(=O)CS(=O)(=O)C23C(=O)N(Cc2ccccc2F)c2ccccc23)cc1Cl (stereo not given),·,2,-3%,-1,·,·
COCCNC(=O)c1cc2oc3ccccc3c2n1C,-5%,1,10µM*,0,1%,-3
CCCC/C=C1\CCc2c([nH]c3ccccc23)C1=O,-7%,-5,1.4µM*,0,-5%,1
O=C(Cc1ccc(NC(=O)N2CCSc3ncccc32)cc1)NCCc1ccccc1,·,-9,·,1,·,·
CCn1c(SCC(=O)Nc2ccccc2)nc2nc3c(cc2c1=O)COC(C)(C)C3,-9%,0,-20%,2,-6%,0
Cc1cccc(N2CCN(C(=O)Cn3nc(C)c4sc5ccccc5c4c3=O)CC2C)c1 (stereo not given),·,-1,·,1,·,·
CCOc1cc(C(=O)N2CC(=O)Nc3ccc(C)cc3C2c2ccccc2)cc(OCC)c1OCC (stereo not given),·,-14,·,-1,·,·
O=C(NNc1ccccc1)OCc1ccccc1,·,17,11µM*,1,·,-2
CC(=O)c1cnc2c(-c3cccc(Br)c3)cnn2c1C,-2%,-16,8.9µM*,0,3%,0
CNc1ccc2c3c(cccc13)C(=O)N(C)C2=O,?,-13,56%,78*,·,-4
C=CCc1ccccc1OCCSc1nc(-c2ccccc2F)nc2cc(=O)[nH]n12,·,-2,0%,1,·,·
O=C(Cc1ccccc1)Nc1ccc2c(c1)OC1(CCCC1)O2,0%,10,4µM*,0,·,1
O=C(Nc1nnc(C2CCCCC2)s1)c1ccc(Br)s1,-2%,6,5µM*,0,-2%,2
c1ccc2c(c1)ccc1nnc(SCc3ccc4c(c3)OCCO4)n12,-2%,27,68%,0,22µM*,-2
COc1ccc(-n2c(-c3ccccc3)cc3c2CCCC3=O)cc1,-2%,?,-64%,0,-2%,2
COc1ccc(-c2coc3cc(O)ccc3c2=O)cc1OC,1%,81,?,0,-3%,0
CCC(=O)Nc1ccc2c(c1)ncn2-c1ccc(C)cc1,-2%,21,2µM*,-1,-1%,1
SMILES,PTAP TSG101 blk,TRPML1 inh,BRCA1 expr act,TRPML1 agonist,PKM2 act,IL2 activator
COc1cccc(CN2C(=O)c3ccccc3Sc3ccc(C(=O)OCc4ccco4)cc32)c1,·,30,0%,4,·,·
O=S(=O)(c1ccc(F)cc1)N(Cc1nc(-c2ccc(Cl)cc2)no1)C1CCCCC1,·,17,·,-1,·,·
O=C(NC1CCCCC1)N1CCc2ccccc21,-2%,10,11µM*,-1,-13%,0
CC(C)=CC(=O)Nc1nnc(-c2ccccc2C)s1,0%,-13,3.5µM*,-1,2%,2
CCOC(=O)C1(Cc2ccccc2)CCCN(C(=O)COc2ccccc2OC)C1 (stereo not given),·,12,10µM*,-1,·,-3
COc1ccc(-c2nc3oc4cc(OC)ccc4c(=O)c3c(=O)n2Cc2ccco2)cc1,-4%,4,-6%,-1,?,0
